Where a name gives a salt, the structure may show the parent alone.
Key:
[1] = system: HCC1937; test: relative cell viability, compound + erastin, vs DMSO (fraction of DMSO control); higher = less growth inhibition; conditions: 72 h
[2] = system: MDA-MB-231; test: as above; conditions: 72 h
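Note: viability read by CCK-8 kit in 96-well plates, part of a combination screen pairing lipid-metabolism-targeting compounds with erastin.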

Row | Compound | relative cell viability [1] | relative cell viability [2]
1 | CC(C)OC(=O)C(C)(C)Oc1ccc(C(=O)c2ccc(Cl)cc2)cc1 [Fenofibrate] + CCOc1ccccc1-n1c(C(C)N2CCN(C(=O)COc3ccc(Cl)cc3)CC2)nc2ccccc2c1=O [erastin] | 0.878 | 0.646
2 | C[C@@H](Nc1nc(N[C@H](C)C(F)(F)F)nc(-c2cccc(Cl)n2)n1)C(F)(F)F [Vorasidenib] + CCOc1ccccc1-n1c(C(C)N2CCN(C(=O)COc3ccc(Cl)cc3)CC2)nc2ccccc2c1=O [erastin] | 0.607 | 0.68
3 | C[C@H](CCCC(C)(C)O)[C@H]1CC[C@H]2[C@@H]3CC=C4C[C@@H](O)CC[C@]4(C)[C@H]3CC[C@]12C [25-Hydroxycholesterol] + CCOc1ccccc1-n1c(C(C)N2CCN(C(=O)COc3ccc(Cl)cc3)CC2)nc2ccccc2c1=O [erastin] | 0.745 | 0.483
4 | C[C@H](CCC(=O)O)[C@H]1CC[C@H]2[C@@H]3C[C@H](O)[C@@H]4C[C@H](O)CC[C@]4(C)[C@H]3CC[C@]12C [Hyodeoxycholic acid] + CCOc1ccccc1-n1c(C(C)N2CCN(C(=O)COc3ccc(Cl)cc3)CC2)nc2ccccc2c1=O [erastin] | 0.767 | 0.881
5 | O=C(NC1CCN(CCCCC2(C(=O)NCC(F)(F)F)c3ccccc3-c3ccccc32)CC1)c1ccccc1-c1ccc(C(F)(F)F)cc1 [Lomitapide] + CCOc1ccccc1-n1c(C(C)N2CCN(C(=O)COc3ccc(Cl)cc3)CC2)nc2ccccc2c1=O [erastin] | 0.201 | 0.436
6 | C[C@@H]1OCC2(CCN(c3cnc(Sc4ccnc(N)c4Cl)c(N)n3)CC2)[C@@H]1N + CCOc1ccccc1-n1c(C(C)N2CCN(C(=O)COc3ccc(Cl)cc3)CC2)nc2ccccc2c1=O [erastin] | 0.553 | 0.732
7 | O=C(Nc1ccc(C(O)(C(F)(F)F)C(F)(F)F)cc1)c1ccccc1Cl + CCOc1ccccc1-n1c(C(C)N2CCN(C(=O)COc3ccc(Cl)cc3)CC2)nc2ccccc2c1=O [erastin] | 0.769 | 0.844
8 | CC(=O)Nc1nc(C)c(S(=O)(=O)Nc2ccc(C(O)(C(F)(F)F)C(F)(F)F)cc2)s1 + CCOc1ccccc1-n1c(C(C)N2CCN(C(=O)COc3ccc(Cl)cc3)CC2)nc2ccccc2c1=O [erastin] | 0.956 | 1.1
9 | C=C(C)[C@@H]1CC[C@]2(C)CC[C@]3(C)[C@H](CC[C@@H]4[C@@]5(C)CCC(=O)C(C)(C)[C@@H]5CC[C@]43C)[C@@H]12 + CCOc1ccccc1-n1c(C(C)N2CCN(C(=O)COc3ccc(Cl)cc3)CC2)nc2ccccc2c1=O [erastin] | 0.608 | 0.594
10 | CCCCCCCCCCOc1ccc(C(=O)Nc2cc(C(=O)NCCCC)ccc2SC)cc1 + CCOc1ccccc1-n1c(C(C)N2CCN(C(=O)COc3ccc(Cl)cc3)CC2)nc2ccccc2c1=O [erastin] | 0.739 | 0.845
11 | Cc1nc(-c2nc(-c3ccc(OC(F)(F)F)cc3)no2)nn1Cc1cccc(N2CCC(S(C)(=O)=O)CC2)c1 + CCOc1ccccc1-n1c(C(C)N2CCN(C(=O)COc3ccc(Cl)cc3)CC2)nc2ccccc2c1=O [erastin] | 0.647 | 0.621
12 | Cn1nc(C(=O)N(Cc2ccccc2)Cc2ccc(C(=O)O)cc2)c2c1-c1cc(Cl)ccc1OC2 [Nidufexor] + CCOc1ccccc1-n1c(C(C)N2CCN(C(=O)COc3ccc(Cl)cc3)CC2)nc2ccccc2c1=O [erastin] | 0.638 | 0.771
13 | CC(C)(Oc1ccc(Cl)cc1)C(=O)O [Clofibric acid] + CCOc1ccccc1-n1c(C(C)N2CCN(C(=O)COc3ccc(Cl)cc3)CC2)nc2ccccc2c1=O [erastin] | 0.923 | 0.592
14 | CCc1ccc(N(CC(C)C)S(=O)(=O)c2ccc(OCC3CCOCC3)c(CO)c2)cc1 + CCOc1ccccc1-n1c(C(C)N2CCN(C(=O)COc3ccc(Cl)cc3)CC2)nc2ccccc2c1=O [erastin] | 0.508 | 0.604
15 | O=c1c(-c2ccc(O)cc2)coc2cc(O)ccc12 [Daidzein] + CCOc1ccccc1-n1c(C(C)N2CCN(C(=O)COc3ccc(Cl)cc3)CC2)nc2ccccc2c1=O [erastin] | 0.827 | 0.619
16 | COc1cccc(CNc2ccc(S(=O)(=O)Nc3nc4ccccc4s3)cc2)c1O + CCOc1ccccc1-n1c(C(C)N2CCN(C(=O)COc3ccc(Cl)cc3)CC2)nc2ccccc2c1=O [erastin] | 0.639 | 0.68
17 | CC(C)n1c(/C=C/C(O)CC(O)CC(=O)O)c(-c2ccc(F)cc2)c2ccccc21 (stereo not given) [Fluvastatin sodium salt] + CCOc1ccccc1-n1c(C(C)N2CCN(C(=O)COc3ccc(Cl)cc3)CC2)nc2ccccc2c1=O [erastin] | 0.58 | 0.869
18 | Cc1ccc(/C=C2\SC(=S)N(CCCCCC(=O)Nc3ccc(C(=O)O)c(O)c3)C2=O)cc1 + CCOc1ccccc1-n1c(C(C)N2CCN(C(=O)COc3ccc(Cl)cc3)CC2)nc2ccccc2c1=O [erastin] | 0.715 | 0.638

Row | Compound | relative cell viability [1] | relative cell viability [2]
19 | O=C(O)c1cccc(N=Nc2c(O)[nH]c3ccc(S(=O)(=O)NCc4ccc(F)cc4)cc23)c1 + CCOc1ccccc1-n1c(C(C)N2CCN(C(=O)COc3ccc(Cl)cc3)CC2)nc2ccccc2c1=O [erastin] | 0.544 | 0.636
20 | Nn1nnc2ccccc21 [1-Aminobenzotriazole] + CCOc1ccccc1-n1c(C(C)N2CCN(C(=O)COc3ccc(Cl)cc3)CC2)nc2ccccc2c1=O [erastin] | 0.76 | 0.73
21 | NC(CO)C(=O)O (racemic) [DL-Serine] + CCOc1ccccc1-n1c(C(C)N2CCN(C(=O)COc3ccc(Cl)cc3)CC2)nc2ccccc2c1=O [erastin] | 0.667 | 0.62
22 | C[C@@H]1O[C@@H](O[C@H]2[C@H](Oc3cc(O)c4c(c3)O[C@H](c3ccc(O)cc3)CC4=O)O[C@H](CO)[C@@H](O)[C@@H]2O)[C@H](O)[C@H](O)[C@H]1O [Naringin] + CCOc1ccccc1-n1c(C(C)N2CCN(C(=O)COc3ccc(Cl)cc3)CC2)nc2ccccc2c1=O [erastin] | 0.902 | 0.632
23 | O=C(/C=C/c1ccc(/C=C/C(=O)Nc2ccc(C3=NCCN3)cc2)cc1)Nc1ccc(C2=NCCN2)cc1 + CCOc1ccccc1-n1c(C(C)N2CCN(C(=O)COc3ccc(Cl)cc3)CC2)nc2ccccc2c1=O [erastin] | 0.554 | 0.346
24 | O=c1oc2ccccc2cc1O [3-Hydroxycoumarin] + CCOc1ccccc1-n1c(C(C)N2CCN(C(=O)COc3ccc(Cl)cc3)CC2)nc2ccccc2c1=O [erastin] | 0.61 | 0.741
25 | O=C1C=CC[C@@H]2[C@H]3CCCN4CCC[C@@H](CN12)[C@@H]34 [Sophocarpine] + CCOc1ccccc1-n1c(C(C)N2CCN(C(=O)COc3ccc(Cl)cc3)CC2)nc2ccccc2c1=O [erastin] | 0.705 | 0.856
26 | COc1ccc([C@@H]2OC[C@H]3[C@@H]2CO[C@@H]3c2ccc(O[C@@H]3O[C@H](CO)[C@@H](O)[C@H](O)[C@H]3O)c(OC)c2)cc1OC [Forsythin] + CCOc1ccccc1-n1c(C(C)N2CCN(C(=O)COc3ccc(Cl)cc3)CC2)nc2ccccc2c1=O [erastin] | 0.718 | 0.754
27 | O=C(O)c1c[nH]c2cc(Cl)c(-c3ccc(C4(O)CCC4)cc3)cc12 + CCOc1ccccc1-n1c(C(C)N2CCN(C(=O)COc3ccc(Cl)cc3)CC2)nc2ccccc2c1=O [erastin] | 0.599 | 0.677
28 | CCc1ccc(CCOc2ccc(CC3SC(=O)NC3=O)cc2)nc1 (stereo not given) [Pioglitazone] + CCOc1ccccc1-n1c(C(C)N2CCN(C(=O)COc3ccc(Cl)cc3)CC2)nc2ccccc2c1=O [erastin] | 0.803 | 0.551
29 | COc1c(/C=C/C(=O)c2ccc(O)cc2)ccc(O)c1CC=C(C)C + CCOc1ccccc1-n1c(C(C)N2CCN(C(=O)COc3ccc(Cl)cc3)CC2)nc2ccccc2c1=O [erastin] | 0.58 | 0.749
30 | COc1ccc(CN2CCC(c3ccc4nc(C(=O)N5CCN(Cc6ccc(C(F)(F)F)cc6)CC5)[nH]c4c3)CC2)cn1 + CCOc1ccccc1-n1c(C(C)N2CCN(C(=O)COc3ccc(Cl)cc3)CC2)nc2ccccc2c1=O [erastin] | 0.569 | 0.585
31 | C/C=C(\CC[C@@H](C)[C@H]1CC[C@H]2[C@@H]3CC=C4C[C@@H](O)CC[C@]4(C)[C@H]3CC[C@]12C)C(C)C [Fucosterol] + CCOc1ccccc1-n1c(C(C)N2CCN(C(=O)COc3ccc(Cl)cc3)CC2)nc2ccccc2c1=O [erastin] | 0.685 | 0.881
32 | Nc1ncnc2c1ncn2[C@@H]1O[C@H](COP(=O)(O)O)[C@@H](O)[C@H]1O [Adenosine 5'-monophosphate] + CCOc1ccccc1-n1c(C(C)N2CCN(C(=O)COc3ccc(Cl)cc3)CC2)nc2ccccc2c1=O [erastin] | 0.642 | 0.716
33 | Nc1cccc(S(=O)(=O)N2CCCN(S(=O)(=O)c3ccc4c(c3)OCCO4)CC2)c1 + CCOc1ccccc1-n1c(C(C)N2CCN(C(=O)COc3ccc(Cl)cc3)CC2)nc2ccccc2c1=O [erastin] | 0.817 | 0.553
34 | CCCCCCCCCCCCCCOc1ccc(C(=O)OCC(=O)N(C)CC(=O)OCC)o1 [Olumacostat Glasaretil] + CCOc1ccccc1-n1c(C(C)N2CCN(C(=O)COc3ccc(Cl)cc3)CC2)nc2ccccc2c1=O [erastin] | 0.549 | 0.477
35 | CCN(CC)c1ccc(C=NNC(=O)c2ccncc2)c(O)c1 + CCOc1ccccc1-n1c(C(C)N2CCN(C(=O)COc3ccc(Cl)cc3)CC2)nc2ccccc2c1=O [erastin] | 0.254 | 0.677

From the supplement of paper PMC9492666
